Data published in PubChem BioAssay AID1159580 (chemical genetic matrix, 2015).
Where “and” joins values, the source holds several entries; their conditions need not be identical. Identical values can stand only once. The campaign covered roughly 5,500 compounds. About 2,000 (36%) were called active. Another 18% or so got no clear call; they are omitted. Rule as the data show it: active = normalized growth mostly below about 0.91 (no sharp cut-off); inconclusive = no clear call, values can overlap the other calls; inactive = mostly above about 0.92. Some of the results follow.

Experiment: chemical genetic growth profiling, strain panel (AID 1159580);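 also: tested at 20 µM; growth read once vehicle control cultures reached saturation at 30 °C; 1 = growth at the plate median or of vehicle wells; lower values mean less growth of the strain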
Conditions: S. cerevisiae deletion strains, growth OD

Measured: normalized growth

C[CH2][Hg][S]c1ccccc1C(=O)O
active: locus YAL013W, strain DEP1, stronger effect = lower value 0.0571 | locus YAL021C, strain ccr4, stronger effect = lower value 0.0644 | locus YAL026C, strain drs2, stronger effect = lower value 0.0601 | locus YAL030W, strain snc1, stronger effect = lower value 0.0549 | locus YBL061C, strain skt5, stronger effect = lower value 0.0584 | locus YBR009C, strain hhf1, stronger effect = lower value 0.0625 | locus YBR021W, strain FUR4, stronger effect = lower value 0.0826 | locus YBR023C, strain chs3, stronger effect = lower value 0.0607 | locus YBR171W, strain sec66, stronger effect = lower value 0.0719 | locus YBR229C, strain ROT2, stronger effect = lower value 0.0466 | locus YBR231C, strain swc5, stronger effect = lower value 0.0602 | locus YBR279W, strain paf1, stronger effect = lower value 0.0565 | locus YCL011C, strain gbp2, stronger effect = lower value 0.0545 | locus YCL016C, strain dcc1, stronger effect = lower value 0.0628 | locus YCL029C, strain bik1, stronger effect = lower value 0.0644 | locus YCL061C, strain MRC1, stronger effect = lower value 0.0624 | locus YCL069W, strain vba3, stronger effect = lower value 0.0582 | locus YCR088W, strain abp1, stronger effect = lower value 0.0571 | locus YDL005C, strain med2, stronger effect = lower value 0.0718 | locus YDL035C, strain GPR1, stronger effect = lower value 0.0506 | locus YDL040C, strain nat1, stronger effect = lower value 0.0559 | locus YDL074C, strain BRE1, stronger effect = lower value 0.0797 | locus YDL101C, strain DUN1, stronger effect = lower value 0.0547 | locus YDL134C, strain PPH21, stronger effect = lower value 0.0487 | locus YDL185W, strain tfp1, stronger effect = lower value 0.056 | locus YDL192W, strain arf1, stronger effect = lower value 0.0586 | locus YDR001C, strain nth1, stronger effect = lower value 0.0548 | locus YDR069C, strain doa4, stronger effect = lower value 0.0614 | locus YDR101C, strain arx1, stronger effect = lower value 0.0572 | locus YDR137W, strain rgp1, stronger effect = lower value 0.0826 | locus YDR150W, strain NUM1, stronger effect = lower value 0.058 | locus YDR159W, strain sac3, stronger effect = lower value 0.0891 | locus YDR162C, strain NBP2, stronger effect = lower value 0.0541 | locus YDR195W, strain ref2 0.117 | locus YDR297W, strain sur2, stronger effect = lower value 0.0559 | locus YDR318W, strain mcm21, stronger effect = lower value 0.0596 | locus YDR334W, strain swr1, stronger effect = lower value 0.06 | locus YDR335W, strain msn5, stronger effect = lower value 0.0577 | locus YDR388W, stronger effect = lower value 0.0549 | locus YDR392W, strain spt3, stronger effect = lower value 0.0928 | locus YDR502C, strain sam2, stronger effect = lower value 0.0576 | locus YEL003W, strain gim4, stronger effect = lower value 0.0526 | locus YEL037C, strain rad23, stronger effect = lower value 0.0545 | locus YEL061C, strain CIN8 (second series), stronger effect = lower value 0.058 | locus YEL061C, strain CIN8, stronger effect = lower value 0.0473 | locus YER015W, strain faa2, stronger effect = lower value 0.0585 | locus YER016W, strain bim1, stronger effect = lower value 0.059 | locus YER110C, stronger effect = lower value 0.0716 | locus YER111C, strain swi4, stronger effect = lower value 0.0734 | locus YER155C, strain BEM2 (second series), stronger effect = lower value 0.0849 | locus YER155C, strain BEM2, stronger effect = lower value 0.0624 | locus YER167W, strain BCK2, stronger effect = lower value 0.0502 | locus YFR010W, strain ubp6, stronger effect = lower value 0.0647 | locus YGL078C, strain dbp3, stronger effect = lower value 0.0538 | locus YGL086W, strain mad1, stronger effect = lower value 0.0535 | locus YGL167C, strain pmr1, stronger effect = lower value 0.0714 | locus YGL173C, strain kem1, stronger effect = lower value 0.0663 | locus YGL227W, strain vid30, stronger effect = lower value 0.059 | locus YGL240W, strain doc1, stronger effect = lower value 0.0734 | locus YGL248W, strain PDE1, stronger effect = lower value 0.0448 | locus YGL253W, strain hxk2, stronger effect = lower value 0.0514 | locus YGR078C, strain PAC10, stronger effect = lower value 0.0492 | locus YGR135W, strain pre9, stronger effect = lower value 0.0647 | locus YGR229C, strain SMI1, stronger effect = lower value 0.0574 | locus YGR252W, strain gcn5, stronger effect = lower value 0.152 | locus YHR013C, strain ard1, stronger effect = lower value 0.106 | locus YHR027C, strain rpn1, stronger effect = lower value 0.0612 | locus YHR030C, strain SLT2, stronger effect = lower value 0.0498 and 0.113 | locus YHR079C, strain IRE1 (second series), stronger effect = lower value 0.0541 | locus YHR079C, strain IRE1, stronger effect = lower value 0.123 | locus YHR094C, strain hxt1, stronger effect = lower value 0.0545 | locus YHR129C, strain ARP1, stronger effect = lower value 0.0546 | locus YHR142W, strain chs7, stronger effect = lower value 0.0696 | locus YHR200W, strain rpn10, stronger effect = lower value 0.057 | locus YIL066C, strain RNR3, stronger effect = lower value 0.0505 | locus YIL073C, strain SPO22, stronger effect = lower value 0.103 | locus YIL125W, strain kgd1, stronger effect = lower value 0.0543 | locus YIR030C, strain dcg1, stronger effect = lower value 0.0568 | locus YJL092W, strain hpr5, stronger effect = lower value 0.0555 | locus YJL095W, strain BCK1 (second series), stronger effect = lower value 0.0563 | locus YJL095W, strain BCK1, stronger effect = lower value 0.0505 and 0.109 | locus YJL115W, strain asf1, stronger effect = lower value 0.0695 | locus YJL129C, strain trk1, stronger effect = lower value 0.0829 | locus YJL134W, strain LCB3, stronger effect = lower value 0.0483 | locus YJL154C, strain vps35, stronger effect = lower value 0.0588 | locus YJL164C, strain tpk1, stronger effect = lower value 0.0629 | locus YJL166W, strain qcr8, stronger effect = lower value 0.0596 | locus YJL168C, strain set2, stronger effect = lower value 0.0562 | locus YJL187C, strain SWE1 (second series), stronger effect = lower value 0.0465 | locus YJL187C, strain SWE1, stronger effect = lower value 0.0547 | locus YJR043C, strain POL32, stronger effect = lower value 0.0607 | locus YJR066W, strain TOR1, stronger effect = lower value -0.000335
